Results on 23 compounds are retold here after PubChem BioAssay (NCATS).

Molecules are shown by their SMILES. Records with an inconclusive call do not appear. A number with no mark means an inactive call. The source made the active and inactive calls. The call rests on the fitted dose curve; in most records, active means well fitted cell-killing curve with a large enough effect; inconclusive means small, poorly fitted or top-dose-only effect, or effect the other way; inactive means no such curve, though single readings can be large or run the other way.
Potency means the concentration at half of the fitted maximal effect.

A short description of this assay: Quantitative High-Throughput drug screen in 47 multiple myeloma cell lines against the NCATS MIPE library collection: U266_ATCC cell viability assay (AID 1919864). Further: nearly all actives have a fitted effect of over 35% in size. Conditions: U266 myeloma viability, CellTiter-Glo ATP luminescence, 48 h; series mostly up to 45.8 µM; viability (% of DMSO control): at the top concentration. The source says: PI: Beverly A. Mock Ph.D.
Laboratory of Cancer Biology and Genetics,
Center for Cancer Research, National Cancer Institute,
National Institute of Health, Bethesda, Maryland
Drug resistance and disease progression are common in multiple myeloma (MM) patients, underscoring the need for new therapeutic combinations. […] We hypothesized that effective combinations would reduce MYC expression and enhance p16 activity. […] These preclinical data identify potentially useful drug combinations for evaluation in drug-resistant MM and reveal potential mechanisms of combined drug sensitivity.
Described herein is the primary MIPE qHTS used to cherrypick compounds. Validated compounds were then further tested for potential synergistic activiy.
[1] Peat TJ, Gaikwad SM, Dubois W, Gyabaah-Kessie N, Zhang S, Gorjifard S, Phyo Z, Andres M, Hughitt VK, Simpson RM, Miller MA, Girvin AT, Taylor A, Williams D, D'Antonio N, Zhang Y, Rajagopalan A, Flietner E, Wilson K, Zhang X, Shinn P, Klumpp-Thomas C, McKnight C, Itkin Z, Chen L, Kazandijian D, Zhang J, Michalowski AM, Simmons JK, Keats J, Thomas CJ, Mock BA. Drug combinations identified by high-throughput screening promote cell cycle transition and upregulate Smad pathways in myeloma. Cancer Lett. 2023 Aug 1;568:216284. doi: 10.1016/j.canlet.2023.216284. Epub 2023 Jun 24. PMID: 37356470; PMCID: PMC10408729.
SEQUENCE No. (e.g., 1, 2, 3, etc.); […] (e.g., Cells, Incubation, Reagent, etc.); VALUE and DESCRIPTION.
1; Cells; 5 uL; white, solid bottom 1536-well Greiner assay plate.
2; Compounds; 23 nL; Kalypsis pin tool (Wako USA) equipped with a 1536-well pin head to transfer to the assay plates.
3; Incubation; 48 hours; 37C incubation.
4; Reagent;5uL; CellTiter Glo (Promega).
5; Detector; 425V; Luminescence; Viewlux PerkinElmer.
NOTES (numbers refer to Sequence numbers above)
1. The cell-based screening methods employed in this study were like those previously published. Briefly, the corresponding myeloma cell lines were screened in 1,536-well plates with 500 cells, 5-uL per well for inhibition of cell viability (assessed by measuring ATP levels with CellTiterGlo).
2. NCATS MIPE 4.0 library of approved and investigational drugs were added using the Kalypsis pin tool. Wells treated with DMSO only for 100% viability and media only for 0% viability were used as controls.
3. The assay plates were covered and incubated for 48 hours in a 37C, 5% CO2 incubator with controlled humidity.
4. After 48 hours, CellTilter-GloTM luminescent substrate mix (Promega) reagent was added to the assay plate and plates we incubated for 5 min at room temperature.
5. Signal was measured as median relative luminescence units on a ViewLux (PerkinElmer) multiplate reader.
[1] Heske CM, Davis MI, Baumgart JT, Wilson K, Gormally MV, Chen L, Zhang X, Ceribelli M, Duveau DY, Guha R, Ferrer M, Arnaldez FI, Ji J, Tran HL, Zhang Y, Mendoza A, Helman LJ, Thomas CJ. Matrix Screen Identifies Synergistic Combination of PARP Inhibitors and Nicotinamide Phosphoribosyltransferase (NAMPT) Inhibitors in Ewing Sarcoma. Clin Cancer Res. 2017 Dec 1;23(23):7301-7311. doi: 10.1158/1078-0432.CCR-17-1121. Epub 2017 Sep 12. PMID: 28899971; PMCID: PMC6636827.
On the technique in general: ATP-based viability assays read luminescence as a measure of living cells.
Turning to `C=C(C)[C@H]1Cc2c(ccc3c2O[C@@H]2COc4cc(OC)c(OC)cc4[C@@H]2C3=O)O1`, the Potency is 0.332 µM (active).
On to `N[C@@H](Cc1ccc(N(CCCl)CCCl)cc1)C(=O)O`, for which the Potency was 16.6 µM (active).
For the compound `CN(C)CCc1ccc(O)cc1`, the “viability (% of DMSO control)” value was 127%.
On the same count and under the same terms, for `COc1ccc(C(=O)c2c(C)n(CCN3CCOCC3)c3ccccc23)cc1` the value was 143%.
With `O=C(O)C(=O)c1cn(Cc2ccccc2)c2ccc(-c3ccc(OC(F)(F)F)cc3)cc12`, the Potency is 23.5 µM (active).
With `CN(C)[C@@H]1C(=O)C(C(N)=O)=C(O)[C@@]2(O)C(=O)C3=C(O)c4c(O)cccc4[C@@](C)(O)[C@H]3C[C@@H]12`, the “viability (% of DMSO control)” value was 130%.
With `CNC(=O)c1ccc(N2C(=S)N(c3ccc(C#N)c(C(F)(F)F)c3)C(=O)C23CCC3)cc1F`, the Potency is 8.33 µM (active).
Regarding `COC1(CS(=O)c2ccccc2)CCN(CCc2c[nH]c3ccc(F)cc23)CC1` (stereo not drawn), the “viability (% of DMSO control)” value was 103%.
For the compound `Cc1cc(SCc2sc(-c3ccc(C(F)(F)F)c(F)c3)nc2C)ccc1OCC(=O)O`, the Potency is 18.7 µM (active).
Still for that read-out and setting: with `COC[C@H]1OC(=O)c2coc3c2[C@@]1(C)C1=C(C3=O)C2CCC(=O)[C@@]2(C)C[C@H]1OC(C)=O` (stereo partly drawn) the figure was 20.9 µM (active).
`CCCC(C)(COC(N)=O)COC(=O)NC(C)C` (stereo not drawn): the “viability (% of DMSO control)” value is 131%.
As to `CNCC(O)c1ccc(O)cc1` (stereo not drawn), the “viability (% of DMSO control)” value was 162%.
Take `CC1=C2C[C@@H]3[C@@H](CC=C4C[C@@H](O)CC[C@@]43C)[C@@H]2CC[C@]12O[C@H]1C[C@H](C)CN[C@H]1[C@H]2C`: the Potency was 20.9 µM (active).
`CC(O)(CS(=O)(=O)c1ccc(F)cc1)C(=O)Nc1ccc(C#N)c(C(F)(F)F)c1` (stereo not drawn): the Potency was 0.743 µM (active).
`CNC(=O)N1N=C(c2ccc(N)cc2)c2cc3c(cc2CC1C)OCO3` (stereo not drawn): the Potency was 3.72 µM (active).
On to `Cc1sc2c(c1C)C(c1ccc(Cl)cc1)=N[C@@H](CC(=O)OC(C)(C)C)c1nnc(C)n1-2`, for which the Potency is 0.148 µM (active).
Regarding `CC(C)CC(N(C)C)C1(c2ccc(Cl)cc2)CCC1` (stereo not drawn), the Potency was 4.18 µM (active).
Consider `O=C1CC[C@@]2(O)[C@H]3Cc4ccc(O)c5c4[C@@]2(CCN3CC2CC2)[C@H]1O5`, for which the “viability (% of DMSO control)” value is 134%.
As for `O=c1[nH]c2ccccc2n1CCCN1CCC(n2c(=O)[nH]c3cc(Cl)ccc32)CC1`, the “viability (% of DMSO control)” value is 101%.
Consider `NCC1(CC(=O)O)CCCCC1`, for which the “viability (% of DMSO control)” value was 103%.
Consider `C[C@@H]1O[C@@H](O[C@H]2C[C@@H](O)[C@]3(CO)[C@H]4[C@H](O)C[C@]5(C)[C@@H](C6=CC(=O)OC6)CC[C@]5(O)[C@@H]4CC[C@]3(O)C2)[C@H](O)[C@H](O)[C@H]1O`, for which the Potency is 0.0209 µM (active).
As for `C[C@@H]1[C@@H](CC(C[C@H]2O[C@@H]3O[C@]4(C)CC[C@@H]5[C@H](C)CC[C@@H]([C@H]2C)[C@@]35OO4)C[S+](=O)([O-])c2ccc(COC(=O)N(C)C)cc2)O[C@@H]2O[C@]3(C)CC[C@H]4[C@H](C)CC[C@@H]1[C@@]24OO3` (stereo partly drawn), the Potency is 0.372 µM (active).
Regarding `C#CCN(C)[C@H](C)Cc1ccccc1`, the “viability (% of DMSO control)” value is 114%.
